± gives the standard deviation of the averaged measurements.
Test system: Serratia marcescens K904 PosmB-luxCDABE reporter (pMQ747)
Experiment: PosmB-lux reporter fold induction (RLU/OD600 relative to no-compound control), highest over Biolog concentrations; higher = stronger reporter activation
Conditions: ΔrcsB mutant CMS5177; 4 h
Protocol: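 Serratia marcescens K904 (wild type) or its isogenic ΔrcsB mutant, carrying the Rcs-dependent PosmB-luxCDABE reporter plasmid pMQ747, was grown in LB at OD600 0.1 in Biolog Phenotype MicroArray plates PM11-20 for 4 h at 30-32°C. Each compound is present at 3-4 proprietary concentrations (not stated); per the Fig. S1 legend the value given is the highest fold over those wells. Three independent trials.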

SMILES | PosmB-lux reporter fold induction
Oc1c(Cl)cc(Cl)c2cccnc12 [5,7-Dichloro-8-hydroxyquinoline] (Biolog plate: PM15, well positions: C1-4) | 1.43 ± 0.18
O=c1c(O)c(-c2cc(O)c(O)c(O)c2)oc2cc(O)cc(O)c12 [myricetin] (Biolog plate: PM18, well positions: G9-12) | 0.868 ± 0.31
CCn1cc(C(=O)O)c(=O)c2ccc(C)nc21 [Nalidixic Acid] (Biolog plate: PM11, well positions: E9-12) | 8.63 ± 3.1
O=C1OC(CN2CCOCC2)CN1/N=C/c1ccc([N+](=O)[O-])o1 (configuration not stated) [Furaltadone] (Biolog plate: PM14, well positions: A5-8) | 1.51 ± 0.47
CC(CN1c2ccccc2Sc2ccccc21)N(C)C (configuration not stated) [Promethazine] (Biolog plate: PM14, well positions: H5-8) | 1.43 ± 0.21
CC(C)(C)CC(C)(C)c1ccc(OCCOCC[N+](C)(C)Cc2ccccc2)cc1 [Benzethonium chloride] (Biolog plate: PM12, well positions: E9-12) | 1.69 ± 0.07
CNC(C)C1CCC(N)C(OC2C(N)CC(N)C(OC3OCC(C)(O)C(NC)C3O)C2O)O1 (configuration not stated) [Gentamicin] (Biolog plate: PM11, well positions: G5-8) | 1.47 ± 0.41
O=[N+]([O-])c1ccc(-[n+]2nc(-c3ccccc3)nn2-c2ccc(I)cc2)cc1 [iodonitro tetrazolium violet] (Biolog plate: PM19, well positions: D5-8) | 0.242 ± 0.11
CCn1nc(C(=O)O)c(=O)c2cc3c(cc21)OCO3 [cinoxacin] (Biolog plate: PM16, well positions: D9-12) | 16.4 ± 3.4
CCC(C)CCCC(=O)N[C@@H](CCN)C(=O)N[C@H](C(=O)N[C@@H](CCN)C(=O)N[C@H]1CCNC(=O)[C@H]([C@@H](C)O)NC(=O)[C@H](CCN)NC(=O)[C@H](CCN)NC(=O)[C@H](CC(C)C)NC(=O)[C@@H](CC(C)C)NC(=O)[C@H](CCN)NC1=O)[C@@H](C)O (some centres not stated) [Colistin] (Biolog plate: PM11, well positions: C5-8) | 1.1 ± 0.22
CC1(C)S[C@@H]2[C@H](NC(=O)C(C(=O)O)c3ccccc3)C(=O)N2[C@H]1C(=O)O (some centres not stated) [Carbenicillin] (Biolog plate: PM14, well positions: G5-8) | 1.05 ± 0.096
On1ccccc1=S [1-Hydroxy-pyridine-2-thione] (Biolog plate: PM14, well positions: C5-8) | 1.1 ± 0.053
Cc1cc(O)cc(C)c1Cl [chloroxylenol] (Biolog plate: PM16, well positions: H5-8) | 1.72 ± 0.43
[Cl][Cu][Cl] [Cupric chloride] (Biolog plate: PM13, well positions: H1-4) | 1.06 ± 0.1
O=C(OC[C@H]1O[C@@H](OC(=O)c2cc(O)c(O)c(OC(=O)c3cc(O)c(O)c(O)c3)c2)[C@H](OC(=O)c2cc(O)c(O)c(OC(=O)c3cc(O)c(O)c(O)c3)c2)[C@@H](OC(=O)c2cc(O)c(O)c(OC(=O)c3cc(O)c(O)c(O)c3)c2)[C@@H]1OC(=O)c1cc(O)c(O)c(OC(=O)c2cc(O)c(O)c(O)c2)c1)c1cc(O)c(O)c(OC(=O)c2cc(O)c(O)c(O)c2)c1 [tannic acid] (Biolog plate: PM17, well positions: F9-12) | 0.888 ± 0.24
Cc1nnc(SCC2=C(C(=O)O)N3C(=O)[C@@H](NC(=O)Cn4cnnn4)[C@H]3SC2)s1 [Cefazolin] (Biolog plate: PM11, well positions: E1-4) | 1.12 ± 0.15
CC1(C)S[C@@H]2[C@H](NC(=O)[C@H](NC(=O)N3CCNC3=O)c3ccccc3)C(=O)N2[C@H]1C(=O)O [Azlocillin] (Biolog plate: PM13, well positions: B1-4) | 1.27 ± 0.56
CC[C@H]1OC(=O)C[C@@H](O)[C@H](C)[C@@H](O[C@@H]2O[C@H](C)[C@@H](O[C@H]3C[C@@](C)(O)[C@@H](O)[C@H](C)O3)[C@H](N(C)C)[C@H]2O)[C@@H](CC=O)C[C@@H](C)C(=O)/C=C/C(C)=C/[C@@H]1CO[C@@H]1O[C@H](C)[C@@H](O)[C@@H](OC)[C@H]1OC [Tylosin] (Biolog plate: PM13, well positions: H9-12) | 4.38 ± 1.6
CN(C)[C@@H]1C(O)=C(C(N)=O)C(=O)[C@@]2(O)C(O)=C3C(=O)c4c(O)cccc4[C@@](C)(O)[C@H]3C[C@@H]12 [Tetracycline] (Biolog plate: PM12, well positions: A5-8) | 1.12 ± 0.097
C[C@@H]1O[C@@H]1P(=O)(O)O [Phosphomycin] (Biolog plate: PM16, well positions: A5-8) | 1.57 ± 0.24
NC(=O)c1cc[n+](CC2=C(C(=O)[O-])N3C(=O)[C@@H](NC(=O)[C@@H](c4ccccc4)S(=O)(=O)O)[C@H]3SC2)cc1 [cefsulodin] (Biolog plate: PM17, well positions: H1-4) | 1.35 ± 0.096
Cn1c(=O)c2c(ncn2C)n(C)c1=O [caffeine] (Biolog plate: PM17, well positions: H5-8) | 1.52 ± 0.34
[Na+].[Na+].[O]=[W](=[O])([O-])[O-] [sodium tungstate] (Biolog plate: PM17, well positions: E9-12) | 0.99 ± 0.14
CO[C@H]1/C=C/O[C@@]2(C)Oc3c(C)c(O)c4c(O)c(c(/C=N/N5CCN(C)CC5)c(O)c4c3C2=O)NC(=O)/C(C)=C\C=C\[C@H](C)[C@H](O)[C@@H](C)[C@@H](O)[C@@H](C)[C@H](OC(C)=O)[C@@H]1C [Rifampicin] (Biolog plate: PM12, well positions: H5-8) | 17.2 ± 8.3
NCC[C@H](O)C(=O)N[C@@H]1C[C@H](N)[C@@H](O[C@H]2O[C@H](CN)[C@@H](O)[C@H](O)[C@H]2O)[C@H](O)[C@H]1O[C@H]1O[C@H](CO)[C@@H](O)[C@H](N)[C@H]1O [Amikacin] (Biolog plate: PM11, well positions: A2-4) | 1 ± 0.088
CO[C@H]1/C=C/O[C@@]2(C)Oc3c(C)c(O)c4c(O)c(cc(O)c4c3C2=O)NC(=O)/C(C)=C\C=C\[C@H](C)[C@H](O)[C@@H](C)[C@@H](O)[C@@H](C)[C@H](OC(C)=O)[C@@H]1C [rifamycin SV] (Biolog plate: PM16, well positions: E9-12) | 35.4 ± 1.7
Cc1noc(NS(=O)(=O)c2ccc(N)cc2)c1C [sulfisoxazole] (Biolog plate: PM18, well positions: C5-8) | 1.5 ± 0.35

— the supplement of paper PMC9942566
